Screening data from PubChem BioAssay.
FLuc inh = Photinus pyralis luciferase inhibition; Potency, µM (top dose mostly 115 µM), hits mostly inhibitors; 76,000 compounds, 2.5% hits; purified P. pyralis luciferase, luminescence, biochemical; P08659; further: nearly all actives have a fitted effect of over 65% in size
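Purified 10nM P. pyralis luciferase with 10uM D-luciferin and 10uM ATP in 50mM Tris acetate pH 7.5, 10mM Mg acetate, 0.01% Tween-20, 0.05% BSA. qHTS titration; luminescence read by CCD imager.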
hNpr1 antagonist = blocks ANP-stimulated signaling of human Npr1 receptor. P16066. HEK293 hNpr1 GloSensor cGMP, ANP-stimulated luminescence. Potency, µM (top dose mostly 46.3 µM), usual class: inhibitors. 76,000 compounds, 1.6% hits. AID 1347048; calls by dose curve; further: nearly all actives have a fitted effect of over 60% in size
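Compound pre-incubated 30 min at room temperature on GloSensor-loaded HEK293 cells stably carrying hNpr1 and the pGS-40F cGMP biosensor. Stimulation uses hNppA at 0.1 nM final; luminescence is taken at baseline and 20 min post-agonist.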
HEK cytotox = HEK 293 cell cytotoxicity; AID 1345083; Potency, µM (series often up to 115 µM), usual class: inhibitors; HEK 293 viability, ATP luminescence (CellTiter-Glo), 48-72 h; 94,000 compounds, 6.6% hits; further: nearly all actives have a fitted effect of over 60% in size
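Viability of HEK 293 cells, plated at 250 cells/well, was judged by cellular ATP after compound treatment for 48 or 72 hr. Luminescence was imaged 10 min after CellTiter-Glo addition at room temperature.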
3T3 cytotox = cytotoxic compounds in NIH 3T3 cells; NIH 3T3 viability, CellTiter-Glo ATP luminescence, 48-72 h; Potency, µM (titrated, usually from 96.7 µM), usual class: inhibitors; 94,000 compounds, 4.3% hits; further: nearly all actives have a fitted effect of over 55% in size
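Cytotoxicity was measured by CellTiter-Glo ATP luminescence after 48 or 72 h compound exposure at 37 °C. Mouse NIH 3T3 fibroblasts were seeded at 400 cells/well and dosed by 23 nL pin transfer.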
A number is an active result; ! = not active in a repeat. Hits are enriched below; roughly 11% of the tested compounds scored in any of these assays. Unless noted, the call rests on the fitted dose curve; in most records, active means well fitted curve in the direction sought with a large enough effect; inconclusive means small, poorly fitted or top-dose-only effect, or another doubt; inactive means no such curve, though single readings can be large; an effect the other way counts as inactive or inconclusive.

Screening COCC1CN(S(=O)(=O)c2ccc(F)c(Cl)c2)CC12CCNCC2 (stereo not drawn) returned FLuc inh inactive, hNpr1 antagonist inactive, HEK cytotox inconclusive and 3T3 cytotox inconclusive.
CCc1ccc(NC(=O)Cn2c(N3CCC(C)CC3)nc(C)cc2=O)cc1 was read as FLuc inh inactive, hNpr1 antagonist inconclusive, HEK cytotox 44.7µM and 3T3 cytotox inconclusive.
For Cc1ccc(-c2[nH]ncc2CN2C[C@@H](Oc3ccccc3)C[C@@H]2C(=O)N2CCOCC2)cc1 the results were FLuc inh inactive, hNpr1 antagonist inactive, HEK cytotox inactive and 3T3 cytotox inactive.
Screening COc1ncccc1-c1nccc2c(=O)cc(N(C)c3ccccc3)oc12 returned FLuc inh inactive, hNpr1 antagonist inactive, HEK cytotox inconclusive and 3T3 cytotox 35µM.
`O=C(NCc1ccccc1)c1ccccc1OC1CN(Cc2ccc(F)cc2)C1` gave FLuc inh inactive, hNpr1 antagonist inactive, HEK cytotox inconclusive and 3T3 cytotox 31.6µM.
Screening O=C(NCCn1cccc1-c1nc(-c2ccc3c(c2)OCO3)no1)c1ccccc1F returned FLuc inh inconclusive, hNpr1 antagonist inactive, HEK cytotox inactive and 3T3 cytotox inactive.
`O=C(NCCCc1ccccc1)c1n[nH]c2c1CN(C(=O)c1ccc(F)cc1)CC2` gave FLuc inh inactive, hNpr1 antagonist inactive, HEK cytotox inconclusive and 3T3 cytotox 28.2µM.
CO[C@H]1[C@H](NC(=O)c2cc3ccccc3n2C)c2ccccc2C12CCNCC2 was read as FLuc inh inactive, hNpr1 antagonist inactive, HEK cytotox 35.5µM and 3T3 cytotox 22.4µM.
`COc1ccc(-c2[nH]nc3ncc(-c4ccccc4F)nc23)c(C)c1` gave FLuc inh inactive, hNpr1 antagonist inactive, HEK cytotox 63.1µM and 3T3 cytotox 50.1µM.
For CC(=O)NC[C@@H]1C=C(C)[C@H](Cc2nc3ccccc3[nH]2)C[C@H]1C(C)C the results were FLuc inh inactive, hNpr1 antagonist inactive, HEK cytotox inconclusive and 3T3 cytotox inconclusive.
For O=C(Cn1nc2n(c1=O)CCCC2)Nc1ccc2c(c1)OCCO2 the results were FLuc inh 20µM, hNpr1 antagonist inactive, HEK cytotox inactive and 3T3 cytotox inactive.
CCOC(=O)C1=CN(CC(=O)Nc2cc(C)ccc2OC)S(=O)(=O)N=C1C was read as FLuc inh inactive, hNpr1 antagonist inactive, HEK cytotox inactive and 3T3 cytotox inactive.
COc1ccc(-c2cc(-c3cccc(CO)c3)cn3cncc23)cc1 was read as FLuc inh inactive, hNpr1 antagonist inactive, HEK cytotox 79µM and 3T3 cytotox 56µM.
COC1CCC(C(=O)N2CCc3c(n(CCOc4ccccc4)n(-c4ccccc4)c3=O)C2)CC1 (stereo not drawn) was read as FLuc inh inactive, hNpr1 antagonist inactive, HEK cytotox inactive and 3T3 cytotox 20µM.
CN(C)c1ccc(CN2CCCC3(C2)C(=NC2CCCCC2)NC(=O)N3c2cc(F)cc(F)c2)cc1 (stereo not drawn) was read as HEK cytotox 79µM and 3T3 cytotox inconclusive.
For Cc1ccc(-c2cccc(CN3CCCC3C(=O)N3CCN(c4ncccn4)CC3)c2)cc1Cl (stereo not drawn) the results were HEK cytotox 14.1µM and 3T3 cytotox inconclusive.
For CN1CCN(c2ncnc3c2CN(C2CCC2)C(=O)CN3C)CC1 the results were HEK cytotox inactive and 3T3 cytotox inconclusive.
Screening C#CCNC(=O)c1cc(-c2ccc(OC)cc2)nc2c1cnn2C returned HEK cytotox inconclusive and 3T3 cytotox 50.1µM.
O=C(Nc1cccc(C(F)(F)F)c1)c1nc2c(o1)CCN(Cc1cnc[nH]1)CC2 was read as FLuc inh 40µM, hNpr1 antagonist inactive, HEK cytotox inconclusive and 3T3 cytotox inconclusive.
`COc1cccc(-c2cnc3[nH]cc(CC(=O)NCc4cccnc4)c3c2)c1` gave FLuc inh inactive, hNpr1 antagonist inconclusive, HEK cytotox inconclusive and 3T3 cytotox inconclusive.
O=C(NCc1cccnc1)c1nc(-c2ccccc2)cc2[nH]ccc12 was read as FLuc inh inactive, hNpr1 antagonist inactive, HEK cytotox 89.1µM and 3T3 cytotox inconclusive.
`CC(=O)N1CCN(C(=O)c2ccc3c(c2)NC(C)(CCCCc2ccccc2)CO3)CC1` (stereo not drawn) gave FLuc inh inactive, hNpr1 antagonist inactive, HEK cytotox inconclusive and 3T3 cytotox inconclusive.
`O=C(OCc1ccccc1)N1CCOCC12CCN(Cc1ccncc1)CC2` gave FLuc inh inactive, hNpr1 antagonist inactive, HEK cytotox 50.1µM and 3T3 cytotox 35.5µM.
For O=C(Nc1cccc(C(F)(F)F)c1)c1nc2c(o1)CCN(CC1CC1)CC2 the results were FLuc inh inactive, hNpr1 antagonist inactive, HEK cytotox inconclusive and 3T3 cytotox inconclusive.
For O=C(c1ccc(F)cc1)N1CCC2(C1)C(=O)N(CCc1ccccc1)c1ccccc12 (stereo not drawn) the results were FLuc inh inactive, hNpr1 antagonist inactive, HEK cytotox 39.8µM! and 3T3 cytotox inconclusive.
Screening COc1ccc2[nH]c(C[C@@H]3C[C@@H](C(C)C)[C@H](CNC(=O)c4cccnc4)C=C3C)nc2n1 returned FLuc inh inactive, hNpr1 antagonist inactive, HEK cytotox 56µM and 3T3 cytotox inconclusive.
Cc1cnc(C2CCOCC2)n1C1CCCN(C(=O)CCc2c[nH]c3ccccc23)C1 (stereo not drawn) was read as FLuc inh inactive, hNpr1 antagonist inactive, HEK cytotox inactive and 3T3 cytotox inactive.
CCc1nc(CC)n2ccn(Cc3ccc(OC)cc3)c(=O)c12 was read as FLuc inh inactive, hNpr1 antagonist inactive, HEK cytotox inconclusive and 3T3 cytotox inconclusive.
Screening COc1ccc(CN2CC[C@H](c3nc4c(C(N)=O)cccc4[nH]3)C2)cc1 returned FLuc inh inactive, hNpr1 antagonist inactive, HEK cytotox inconclusive and 3T3 cytotox inconclusive.
`O=C(NCC1CCCN(C(=O)c2ccc3[nH]ccc3c2)C1)c1ccc(-c2ccccc2)cc1` (stereo not drawn) gave FLuc inh inconclusive, hNpr1 antagonist 11.2µM, HEK cytotox 17.8µM and 3T3 cytotox inconclusive.
Screening O=C(O)C1CCc2sc(C(=O)N3CCOCC3)cc2C1 (stereo not drawn) returned FLuc inh inactive, hNpr1 antagonist inactive, HEK cytotox inactive and 3T3 cytotox inactive.
O=C(NCc1ccccc1)c1ccc(-c2cccc3c2CCNC3)o1 was read as FLuc inh inconclusive, hNpr1 antagonist inactive, HEK cytotox inconclusive and 3T3 cytotox inconclusive.
COCc1nc(N2CC3C[C@@H]4CC2C[C@H](C3)C4)c2cnn(C)c2n1 was read as FLuc inh inactive, hNpr1 antagonist inactive, HEK cytotox inconclusive and 3T3 cytotox inconclusive.
Screening Cc1ccc(C(=O)N2CCC3(C2)C(=O)N(CCc2ccccc2)c2ccccc23)cc1 (stereo not drawn) returned FLuc inh inactive, hNpr1 antagonist inactive, HEK cytotox 31.6µM! and 3T3 cytotox 39.8µM!.
`COc1ccc(CCNC(=O)c2ccc3nnc(-c4ccc([S+](C)(=O)[O-])cc4)n3c2)cc1` gave HEK cytotox inconclusive and 3T3 cytotox inactive.
`Cc1ccc(-c2cccc(CN3CCCC3C(=O)NCC(F)F)c2)cc1Cl` (stereo not drawn) gave HEK cytotox 39.8µM and 3T3 cytotox inconclusive.
